Test results reported in PubChem BioAssay (NCATS).
The source made the active and inactive calls. Where a call stands in place of a potency, no number is given. The call rests on the fitted dose curve; in most records, active means well fitted activation curve with a large enough effect; inconclusive means small, poorly fitted or top-dose-only effect, or effect the other way; inactive means flat fitted curve, though single readings scatter.

Experiment: Cellular Toxicity (caspase-3) Renal Proximal Tubule (AID 667);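 further: cells exposed to compound for 16 hours at 37 °C before detection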
Conditions: renal proximal tubule cells, primary cells freshly taken from rat; Potency: caspase-3 activation; series mostly up to 91.7 µM
Text: NIH Chemical Genomics Center [NCGC]
NIH Molecular Libraries Screening Centers Network [MLSCN]
National Institutes of Environmental Health Sciences [NIEHS]
National Toxicology Program [NTP]
We have developed a 1536-well cell-based assay for quantitative high throughput screening (qHTS) against a number of cell lines to determine in vitro caspase 3/7 activity of small molecules. This particular assay uses the primary kidney proximal tubule cells freshly isolated from rat.
NCGC Assay Protocol Summary:
The Caspase-Glo 3/7 assay (Promega) is a homogeneous method to measure caspase-3 and caspase-7 activities in cultured cells. The quantitation of caspase 3/7 activity is based on the cleavage of a peptide-aminoluciferin substrate. After caspase cleaves the substrate the free aminoluciferin is liberated and serves as the substrate of luciferase, which generates the light. The luminescent signal is proportional to the amount of caspase 3/7 activity present.
Using the Caspase-Glo 3/7 assay, the amount of caspase 3/7 activity was measured in the rat kidney proximal tubule cells with complete culture medium following compound treatment for 16 hours. The assay was performed in opaque white 1536-well plates. In the screen, staurosporine and doxorubicin were used as positive controls. Library compounds were measured for their ability to cause the activation of caspase 3/7 in the cell line, as reflected by an increase in luminescence signal, in a concentration-dependent manner. Data were normalized to the controls for basal activity (DMSO only) and 100% stimulation (10 uM staurosporine). AC50 values were determined from concentration-response data modeled with the standard Hill equation.
qHTS protocol for caspase 3/7 assay in rat kidney proximal tubule cells
[Step] [Parameter] [Value] [Description]
1. Reagent; 5 uL; 1000 rat kidney proximal tubule cells/well
2. Time; 5 hr; 37 °C incubation
4. Controls; 23 nL; doxorubicin 7 pM to 100 uM & staurosporine 1.4 pM to 20 uM
5. Time; 16 hr; 37 °C incubation
6. Reagent; 5 uL; Caspase-Glo 3/7 reagent
7. Time; 1 hr; Room Temperature
8. Detection; Luminescence; Viewlux plate reader
Keywords: caspase 3/7, apoptosis, rat kidney proximal tubule cells, luminescence, NTPHTS, NTPHTS_NCGC, NIEHS, EPA, DSSTox, MLSMR, MLSCN, NIH Roadmap, qHTS, NCGC
In the case of CCCCCCCCCCCCOCC1CO1 (stereo not given), the Potency was “inactive”.
With CCCCC(CC)C(=O)O (stereo not given) the Potency was “inactive”.
For CN(C)c1cccc(O)c1, the Potency was “inactive”.
With CCOCCOCC the Potency was “inactive”.
For NS(=O)(=O)O, the Potency was “inactive”.
For O=C(O)c1cc(Cl)cc(Cl)c1, the Potency was “inactive”.
With Cc1ccc(Br)cc1 the Potency was “inactive”.
In the case of O=C(O)CCSSCCC(=O)O, the Potency was “inactive”.
In the case of CCCCC=O, the Potency was “inactive”.
In the case of CSCCC=O, the Potency was “inactive”.
With CCN(CC)c1cccc(O)c1 the Potency was “inactive”.
With Nc1cccc(S(=O)(=O)O)c1 the Potency was “inactive”.
For CCCCCCC=O, the Potency was “inactive”.
With C=CCCCC the Potency was “inactive”.
In the case of C=C(C)C(=O)OCC(C)O (stereo not given), the Potency was “inactive”.
In the case of O=C(O)CN(CC(=O)O)CC(=O)O, the Potency was “inactive”.
For O=C(O)c1ccccc1C(=O)O, the Potency was “inactive”.
For CC#N, the Potency was “inactive”.
In the case of Nc1cccc(N)c1, the Potency was “inactive”.
For Cc1ccccc1C(N)=O, the Potency was “inactive”.
With Cc1cccc(C(=O)O)c1 the Potency was “inactive”.
For Cc1cccc(C)c1O, the Potency was “inactive”.
For Nc1nc(CC(=O)O)cs1, the Potency was “inactive”.
For O=C(O[C@@H](C(=O)O)[C@@H](OC(=O)c1ccccc1)C(=O)O)c1ccccc1, the Potency was “inactive”.
In the case of C=CCOC(=O)COCCC(C)C, the Potency was “inactive”.
With CCCCC(CC)CO (stereo not given) the Potency was “inactive”.
For CC(C)(C)OCC1CO1 (stereo not given), the Potency was “inactive”.
For Cc1ccc2ncccc2c1, the Potency was “inactive”.
With CCC(C)(C)C the Potency was “inactive”.
In the case of CC=C(Cl)Cl, the Potency was “inactive”.
For O=C(O)c1ccccc1Cl, the Potency was “inactive”.
For CCNS(=O)(=O)c1ccc(C)cc1, the Potency was “inactive”.
For CC(C)=C1CCC(C)CC1=O (stereo not given), the Potency was “inactive”.
For Nc1c(Cl)cc(Cl)cc1Cl, the Potency was “inactive”.
With CC(=O)OC(C)C the Potency was “inactive”.
For Cc1ccc(S(=O)(=O)NC2CCCCC2)cc1, the Potency was “inactive”.
For CC(C)c1ccccc1, the Potency was “inactive”.
With CC/C=C/C#N the Potency was “inactive”.
With O=CNc1ccccc1 the Potency was “inactive”.
With CC(C=O)Cc1ccc(C(C)(C)C)cc1 (stereo not given) the Potency was “inactive”.
